Assay outcomes from PubChem BioAssay.
Compounds with a hit are over-represented: about 2.2% of the library has one in this group of screens.
PLCg1 inh – blocks human PLC-gamma1 enzyme activity; inhibition, % at 12.2 µM; 370,000 tested, 0.84% active; P19174; AID 720700; purified PLC-gamma1, fluorogenic substrate, fluorescence
FAS-TE inh – blocks the thioesterase domain of human fatty acid synthase | P49327 | recombinant FAS-TE, OMFH fluorogenic substrate, fluorescence endpoint | inhibition, % at 15 µM | 360,000 tested, 0.67% active | AID 602261;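 active = compounds whose normalised, plate-corrected inhibition of enzyme fluorescence in the single-dose primary screen is 50% or more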;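 also: 0% = DMSO with enzyme and 100% = substrate without enzyme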
Cardio protect – protects H9c2 cardiomyocytes from peroxide injury. 360,000 tested, 0.63% active. AID 588492. H2O2 injury protection, ATPLite, 2 h. protection from H2O2 cell death, % at 20 µM;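 active = compounds giving at least 50% protection of heart cells from peroxide-induced death in the single-dose screen, raw or plate-pattern-corrected value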;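 also: 0% = DMSO wells with peroxide and 100% = DMSO wells without peroxide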
PLC-beta3 inh – inhibitors of human phospholipase C beta3. AID 720704. Purified PLC-beta3, fluorogenic substrate, fluorescence. 370,000 tested, 0.18% active. inhibition, % at 12.2 µM; in the data active = inhibition above about 11%;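 also: 0% = median of compound wells on plate and 100% = full blocker control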
PLCg1 ctr – inhibits human PLC-gamma1 in PLC-beta3 counter-screen. inhibition, % at 12.3 µM. shares compounds with PLCg1 inh. 3,300 tested, 3.1% active. purified PLC-gamma1, fluorogenic substrate, fluorescence
PLCbeta3 conf – human PLC-beta3 inhibition, confirmation; shares compounds with PLCg1 inh; purified PLC-beta3, fluorogenic substrate fluorescence; inhibition, % at 12.3 µM; 3,300 tested, 1% active; in the data active = inhibition above about 11%
An asterisk follows results filed as active; . = no result given. Rule as the data show it, unless noted: active = inhibition above about 9.5%; inactive = the rest.

SMILES | PLCg1 inh | FAS-TE inh | Cardio protect | PLC-beta3 inh | PLCg1 ctr | PLCbeta3 conf
COc1ccc(C(=O)C2(C(=O)Nc3cc(C)cc(C)c3)CC(c3ccccn3)=NO2)cc1 (stereo unspecified) | 1.2 | . | . | -1.5 | . | .
S=C(NCCN1CCCCC1)Nc1ccccc1 | 10.1* | -13.4 | 15.6 | 2.9 | -7.0 | -2.6
COc1ccc(-c2nnc(SC(C)C(=O)Nc3nccs3)n2Cc2ccccc2)cc1OC (stereo unspecified) | 9.8* | -0.5 | 2.7 | 1.8 | -4.8 | -3.5
Cc1ccc(C(=O)NCCCNC(=O)c2ccco2)cc1C | 1.6 | -3.0 | 6.2 | -1.4 | . | .
COc1ccc(C2c3c(c(C)c(C)oc3=O)Oc3c(C)c(C)oc(=O)c32)cc1 | -8.1 | 4.6 | 16.0 | -11.4 | . | .
C[C@H](O)[C@@H]1C(=O)N2CCc3c([nH]c4c(-c5ccc6c(c5)OCO6)cccc34)[C@@H]2C[C@@H]1N(C)C(=O)Nc1ccccc1 | -9.5 | . | . | -9.1 | . | .
OCCN(Cc1ccccc1)CC(O)COc1ccc(-c2ccccc2)cc1 (stereo unspecified) | 13.1* | 25.9 | -23.6 | 5.6 | -2.4 | -3.2
Cc1ccc(S(=O)(=O)NC2c3cccc4cccc(c34)C2Sc2n[nH]c(N)n2)cc1 (stereo unspecified) | 9.9* | -31.4 | -0.7 | -2.3 | -2.8 | -2.6
CC1(C(=O)Nc2ccc(F)cc2F)CCN1C(=O)Cc1ccccc1 (stereo unspecified) | 10.8* | -12.1 | 2.4 | 4.0 | -3.3 | -0.2
O=C1c2ccccc2C(=O)N1Cc1nc2ccccc2c(=O)n1CCCn1ccnc1 | 11.6* | -13.1 | 22.4 | 7.2 | -9.8 | -1.2
Clc1ccc2nc(CNc3nc(N4CCOCC4)nc4c3ncn4-c3ccsc3)[nH]c2c1 | -1.7 | . | . | -5.4 | . | .
O=C(CSc1nnc(-c2ccccc2)n1Cc1ccco1)Nc1ccc(OCc2ccccc2)cc1 | 11.4* | . | . | 6.8 | 0.7 | 0.1
Cc1ccc2nc3n(c(=O)c2c1)CCCCC3 | 11.3* | -1.0 | 11.7 | 5.4 | -6.6 | -3.8
CCOc1ccc2ncc(S(=O)(=O)c3ccccc3)c(N3CCC4(CC3)OCCO4)c2c1 | -0.4 | . | . | 1.4 | . | .
C[C@H]1COc2cc(Br)ccc2S(=O)(=O)N1Cc1cn(CCC2OCCO2)nn1 | 0.5 | . | . | -0.6 | . | .
CC1(C)CC(=O)C=C(c2ccc(Oc3ccccc3)cc2)C1 | 10.4* | 26.1 | -12.5 | 1.5 | -1.5 | -1.6
COc1ccc(C(=O)NNC(=O)c2ccccn2)cc1 | 0.4 | -5.8 | -10.5 | 3.1 | . | .
CN(CC(=O)Nc1ccc(Cl)c(C(F)(F)F)c1)C(=O)Cc1n[nH]c(=O)c2ccccc12 | 10.0* | 17.7 | 30.5 | -3.3 | -2.5 | 1.3
CC(C)CCN1CCC(n2nccc2NC(=O)C2CCOC2)CC1 (stereo unspecified) | 3.0 | -6.9 | 1.2 | -40.6 | . | .
Cc1ccc(N(CC(=O)NC2CCCC2)C(=O)CCC(=O)Nc2nc(C)cs2)cc1 | 9.6* | -1.8 | -5.7 | -8.0 | -2.0 | 3.9
CCOC(=O)c1c(C)n(-c2ccc(C)cc2)c2c(CC(C)=O)c(Br)c(OC)c(O)c12 | 10.1* | -6.3 | -14.2 | 6.6 | -4.8 | -2.5
Cc1nn(-c2ccccc2)c(N2CCCC2)c1/C=N/NC(=O)C1CC1 | 12.0* | -3.7 | -2.1 | -5.5 | 1.6 | -2.2
CNC(=O)CSc1nc2cc(S(=O)(=O)Nc3ccccc3OC)ccc2o1 | 1.6 | -2.0 | 0.9 | -9.4 | . | .
Cc1ccccc1NC(=S)N1CCC(C(=O)c2ccc(F)cc2)CC1 | 9.9* | -4.6 | -8.9 | 7.8 | -1.5 | 0.4
CC(C)(C)OC(=O)[C@H](Cc1ccccc1)NC(=O)c1nc[nH]c1C(=O)NCC(=O)OCc1ccccc1 | 7.7 | 35.1 | 13.9 | 4.3 | . | .
SMILES | PLCg1 inh | FAS-TE inh | Cardio protect | PLC-beta3 inh | PLCg1 ctr | PLCbeta3 conf
O=C(C[C@H]1C[C@H](C(=O)N2CCOCC2)[C@@]2(CCC3CCCC3)c3[nH]c4cc(-c5ccco5)ccc4c3CCN2C1=O)NCc1cccc(C(F)(F)F)c1 | -203.6 | 31.3 | -12.7 | -378.4 | . | .
CC(=O)CC[C@@H]1CC[C@]2(CCCN(C(=O)C3CCCCC3)C2)O1 | -0.2 | . | . | -0.2 | . | .
COC(=O)[C@]1(Cc2ccccc2)N[C@H](CN(C)C(=O)Nc2ccc(C)cc2)[C@@H]2C(=O)N(C)C(=O)[C@@H]21 | 0.0 | -4.9 | 5.4 | 1.4 | . | .
O=C(O)c1cccc(-c2ccc(/C=c3/sc4nc5ccccc5n4c3=O)o2)c1 | 18.1* | 10.6 | 11.5 | -12.7 | -182.1 | -176.5
COC(=O)C1=C(C)N(Cc2ccc(Br)cc2)C(=S)NC1c1ccccc1 (stereo unspecified) | 1.3 | . | . | -1.0 | . | .
N[C@H](C(=O)N[C@@H](Cc1ccccc1)C(=O)N1CCC2CCN(S(=O)(=O)c3ccccc3)CC21)c1ccccc1 (stereo partly specified) | 3.9 | . | . | -3.1 | . | .
CN(C)N1C(=O)CC(NNC(=O)c2ccncc2)C1=O (stereo unspecified) | 10.4* | -6.9 | 10.8 | 2.6 | -6.1 | 2.5
COC(=O)C[C@@H]1CC[C@@H]2[C@H](COc3ccc(NC(=O)c4cccc(OC)c4)cc3C(=O)N2C)O1 | -0.8 | . | . | 0.2 | . | .
